Experimental data as given in PubChem BioAssay AID1159580 (chemical genetic matrix, 2015).
In all, about 5,500 compounds went through this assay and about 2,000 (36%) were called active. Not shown: some 18% with an inconclusive outcome. No stated cut-off is given here; in the data, active means normalized growth mostly below about 0.91 (no sharp cut-off); inconclusive means no clear call, values can overlap the other calls; inactive means mostly above about 0.92. The list shows a part of the results.

Assay: chemical genetic growth profiling, strain panel (AID 1159580);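 further: tested at 20 µM; growth read once vehicle control cultures reached saturation at 30 °C; 1 = growth at the plate median or of vehicle wells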
Details: growth OD

Measured: normalized growth

O=C(/C=C/c1ccc(O)c(O)c1)O[C@@H]1C[C@](O)(C(=O)O)C[C@@H](O)[C@H]1O
inactive: S. cerevisiae deletion strains, locus YKL009W, strain mrt4, stronger effect = lower value 1.04 | S. cerevisiae deletion strains, locus YKL068W, stronger effect = lower value 1.01 | S. cerevisiae deletion strains, locus YKL085W, strain MDH1 (second series), stronger effect = lower value 1 | S. cerevisiae deletion strains, locus YKL085W, strain MDH1, stronger effect = lower value 1 | S. cerevisiae deletion strains, locus YKL160W, strain elf1, stronger effect = lower value 1.03 | S. cerevisiae deletion strains, locus YKR001C, strain vps1, stronger effect = lower value 1.03 | S. cerevisiae deletion strains, locus YKR026C, strain gcn3, stronger effect = lower value 0.973 | S. cerevisiae deletion strains, locus YKR091W, strain srl3, stronger effect = lower value 0.992 | S. cerevisiae deletion strains, locus YLL001W, strain dnm1, stronger effect = lower value 0.99 | S. cerevisiae deletion strains, locus YLL026W, stronger effect = lower value 0.985 | S. cerevisiae deletion strains, locus YLL041C, strain sdh2, stronger effect = lower value 0.974 | S. cerevisiae deletion strains, locus YLR027C, strain aat2, stronger effect = lower value 0.999 | S. cerevisiae deletion strains, locus YLR039C, strain RIC1, stronger effect = lower value 1.05 | S. cerevisiae deletion strains, locus YLR058C, strain SHM2, stronger effect = lower value 1.01 | S. cerevisiae deletion strains, locus YLR102C, strain apc9, stronger effect = lower value 1.01 | S. cerevisiae deletion strains, locus YLR113W, strain HOG1, stronger effect = lower value 1 | S. cerevisiae deletion strains, locus YLR221C, strain rsa3, stronger effect = lower value 0.972 | S. cerevisiae deletion strains, locus YLR258W, strain gsy2, stronger effect = lower value 0.985 | S. cerevisiae deletion strains, locus YLR262C, strain YPT6 (second series), stronger effect = lower value 0.996 | S. cerevisiae deletion strains, locus YLR262C, strain YPT6, stronger effect = lower value 1.11 | S. cerevisiae deletion strains, locus YLR268W, strain sec22, stronger effect = lower value 1.05 | S. cerevisiae deletion strains, locus YLR320W, strain mms22, stronger effect = lower value 0.969 | S. cerevisiae deletion strains, locus YLR330W, strain CHS5, stronger effect = lower value 1.01 | S. cerevisiae deletion strains, locus YLR342W, strain FKS1 (second series), stronger effect = lower value 0.998 | S. cerevisiae deletion strains, locus YLR342W, strain FKS1, stronger effect = lower value 0.988 | S. cerevisiae deletion strains, locus YLR357W, strain rsc2, stronger effect = lower value 1 | S. cerevisiae deletion strains, locus YLR370C, strain arc18, stronger effect = lower value 0.986 | S. cerevisiae deletion strains, locus YLR371W, strain rom2, stronger effect = lower value 1.01 | S. cerevisiae deletion strains, locus YLR384C, strain iki3, stronger effect = lower value 0.96 | S. cerevisiae deletion strains, locus YLR418C, strain cdc73, stronger effect = lower value 0.992 | S. cerevisiae deletion strains, locus YML016C, strain PPZ1, stronger effect = lower value 1 | S. cerevisiae deletion strains, locus YML032C, strain rad52, stronger effect = lower value 0.999 | S. cerevisiae deletion strains, locus YML120C, strain ndi1, stronger effect = lower value 0.993 | S. cerevisiae deletion strains, locus YML124C, strain tub3, stronger effect = lower value 1.01 | S. cerevisiae deletion strains, locus YMR058W, strain fet3, stronger effect = lower value 0.978 | S. cerevisiae deletion strains, locus YMR078C, strain ctf18, stronger effect = lower value 1.02 | S. cerevisiae deletion strains, locus YMR125W, strain sto1, stronger effect = lower value 0.99 | S. cerevisiae deletion strains, locus YMR129W, stronger effect = lower value 0.991 | S. cerevisiae deletion strains, locus YMR205C, strain PFK2, stronger effect = lower value 1.03 | S. cerevisiae deletion strains, locus YMR223W, strain ubp8, stronger effect = lower value 1 | S. cerevisiae deletion strains, locus YMR231W, strain pep5, stronger effect = lower value 0.971 | S. cerevisiae deletion strains, locus YMR263W, strain SAP30, stronger effect = lower value 1.01 | S. cerevisiae deletion strains, locus YMR307W, strain GAS1, stronger effect = lower value 0.959 | S. cerevisiae deletion strains, locus YNL067W, strain RPL9B, stronger effect = lower value 1.04 | S. cerevisiae deletion strains, locus YNL071W, strain lat1, stronger effect = lower value 0.987 | S. cerevisiae deletion strains, locus YNL128W, strain TEP1, stronger effect = lower value 1.04 | S. cerevisiae deletion strains, locus YNL153C, strain GIM3, stronger effect = lower value 1.02 | S. cerevisiae deletion strains, locus YNL183C, strain NPR1, stronger effect = lower value 0.957 | S. cerevisiae deletion strains, locus YNL209W, strain ssb2, stronger effect = lower value 0.991 | S. cerevisiae deletion strains, locus YNL233W, strain BNI4, stronger effect = lower value 1.02 | S. cerevisiae deletion strains, locus YNL248C, strain rpa49, stronger effect = lower value 0.982 | S. cerevisiae deletion strains, locus YNL250W, strain rad50, stronger effect = lower value 1.03 | S. cerevisiae deletion strains, locus YNL271C, strain bni1, stronger effect = lower value 1.01 | S. cerevisiae deletion strains, locus YNL298W, strain CLA4, stronger effect = lower value 1.02 | S. cerevisiae deletion strains, locus YNL307C, strain MCK1, stronger effect = lower value 1.02 | S. cerevisiae deletion strains, locus YNL322C, strain KRE1 (second series), stronger effect = lower value 0.976 | S. cerevisiae deletion strains, locus YNL322C, strain KRE1, stronger effect = lower value 1 | S. cerevisiae deletion strains, locus YNR049C, strain mso1, stronger effect = lower value 0.973 | S. cerevisiae deletion strains, locus YNR052C, strain pop2, stronger effect = lower value 1.01 | S. cerevisiae deletion strains, locus YOL006C, strain TOP1, stronger effect = lower value 1.15 | S. cerevisiae deletion strains, locus YOL012C, strain htz1 0.974 | S. cerevisiae deletion strains, locus YOL147C, strain pex11, stronger effect = lower value 1.02 | S. cerevisiae deletion strains, locus YOR001W, strain rrp6, stronger effect = lower value 0.925 | S. cerevisiae deletion strains, locus YOR061W, strain CKA2, stronger effect = lower value 1.01 | S. cerevisiae deletion strains, locus YOR069W, strain VPS5, stronger effect = lower value 1.01 | S. cerevisiae deletion strains, locus YOR070C, strain gyp1, stronger effect = lower value 0.985 | S. cerevisiae deletion strains, locus YOR080W, strain dia2, stronger effect = lower value 0.983 | S. cerevisiae deletion strains, locus YOR083W, strain WHI5, stronger effect = lower value 1.04 | S. cerevisiae deletion strains, locus YOR106W, strain vam3, stronger effect = lower value 1 | S. cerevisiae deletion strains, locus YOR136W, strain idh2, stronger effect = lower value 1.03 | S. cerevisiae deletion strains, locus YOR144C, strain elg1, stronger effect = lower value 1.01 | S. cerevisiae deletion strains, locus YOR184W, strain ser1, stronger effect = lower value 1 | S. cerevisiae deletion strains, locus YOR231W, strain MKK1, stronger effect = lower value 1.02 | S. cerevisiae deletion strains, locus YOR265W, strain rbl2, stronger effect = lower value 0.999 | S. cerevisiae deletion strains, locus YOR270C, strain vph1, stronger effect = lower value 0.924 | S. cerevisiae deletion strains, locus YOR290C, strain snf2, stronger effect = lower value 1.01 | S. cerevisiae deletion strains, locus YOR316C, strain cot1, stronger effect = lower value 1.02 | S. cerevisiae deletion strains, locus YPL051W, strain arl3, stronger effect = lower value 0.999 | S. cerevisiae deletion strains, locus YPL055C, strain LGE1, stronger effect = lower value 1.03 | S. cerevisiae deletion strains, locus YPL078C, strain atp4, stronger effect = lower value 1.02 | S. cerevisiae deletion strains, locus YPL106C, strain sse1, stronger effect = lower value 0.995 | S. cerevisiae deletion strains, locus YPL240C, strain hsp82, stronger effect = lower value 0.969 | S. cerevisiae deletion strains, locus YPL256C, strain CLN2, stronger effect = lower value 1.01 | S. cerevisiae deletion strains, locus YPR119W, strain clb2, stronger effect = lower value 1.01 | S. cerevisiae deletion strains, locus YPR141C, strain kar3, stronger effect = lower value 1.01 | S. cerevisiae deletion strains, locus YPR163C, strain tif3, stronger effect = lower value 1.03 | S. cerevisiae deletion strains, locus YPR167C, strain met16, stronger effect = lower value 1.01 | S. cerevisiae deletion strains, strain wtn01, stronger effect = lower value 1.05 | S. cerevisiae strains, strain wild type, stronger effect = lower value 1.01
